Consider 17 compounds from PubChem BioAssay.

A short description of assay [1]: small molecules captured by biotinylated probe aFSTL3 – biochemical, small-molecule microarray, fluorescence 635/667, stem cell growth factor project, primary screen (AID 1064).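 Note: measures binding of the biotinylated anti-FSTL3 antibody to printed compounds.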 Conditions: higher = more signal.
Assay [2] in a line: binders from COS7 lysate, DM2A8 probe, primary screen, torsin A project, cell lysate, small-molecule microarray, fluorescence 635/667 (AID 1065). Conditions: higher = more signal, COS7 lysate expressing mutant human TOR1A.
Assay [3] is described as follows: small molecules captured by biotinylated probe aFGF2 – biochemical, small-molecule microarray, fluorescence 635/667, stem cell growth factor project, primary screen (AID 1067).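 Note: measures binding of biotinylated aFGF2 protein to printed compounds on slides; z-score merges feature fluorescence and signal-to-noise across triplicate slides.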 Conditions: higher = more signal.
A short description of assay [4]: small molecules captured by biotinylated probe aFGF10 – biochemical, small-molecule microarray, fluorescence 635/667, stem cell growth factor project, primary screen (AID 1071).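 Note: score merges 667 nm spot intensity and signal to noise from triplicate slides.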 The settings on record: higher = more signal.
Assay [5] deals with Neurogenic locus notch homolog protein 2 (Homo sapiens) (UniProt Q04721). The experiment in a line: small molecules binding Notch2 protein – biochemical, small-molecule microarray, 635 nm fluorescence, stem cell growth factors, primary screen (AID 1073). Conditions: higher = more signal.
Chain of Neurogenic locus notch homolog protein 2 (Homo sapiens) (Q04721 whole entry, looked up, canonical isoform): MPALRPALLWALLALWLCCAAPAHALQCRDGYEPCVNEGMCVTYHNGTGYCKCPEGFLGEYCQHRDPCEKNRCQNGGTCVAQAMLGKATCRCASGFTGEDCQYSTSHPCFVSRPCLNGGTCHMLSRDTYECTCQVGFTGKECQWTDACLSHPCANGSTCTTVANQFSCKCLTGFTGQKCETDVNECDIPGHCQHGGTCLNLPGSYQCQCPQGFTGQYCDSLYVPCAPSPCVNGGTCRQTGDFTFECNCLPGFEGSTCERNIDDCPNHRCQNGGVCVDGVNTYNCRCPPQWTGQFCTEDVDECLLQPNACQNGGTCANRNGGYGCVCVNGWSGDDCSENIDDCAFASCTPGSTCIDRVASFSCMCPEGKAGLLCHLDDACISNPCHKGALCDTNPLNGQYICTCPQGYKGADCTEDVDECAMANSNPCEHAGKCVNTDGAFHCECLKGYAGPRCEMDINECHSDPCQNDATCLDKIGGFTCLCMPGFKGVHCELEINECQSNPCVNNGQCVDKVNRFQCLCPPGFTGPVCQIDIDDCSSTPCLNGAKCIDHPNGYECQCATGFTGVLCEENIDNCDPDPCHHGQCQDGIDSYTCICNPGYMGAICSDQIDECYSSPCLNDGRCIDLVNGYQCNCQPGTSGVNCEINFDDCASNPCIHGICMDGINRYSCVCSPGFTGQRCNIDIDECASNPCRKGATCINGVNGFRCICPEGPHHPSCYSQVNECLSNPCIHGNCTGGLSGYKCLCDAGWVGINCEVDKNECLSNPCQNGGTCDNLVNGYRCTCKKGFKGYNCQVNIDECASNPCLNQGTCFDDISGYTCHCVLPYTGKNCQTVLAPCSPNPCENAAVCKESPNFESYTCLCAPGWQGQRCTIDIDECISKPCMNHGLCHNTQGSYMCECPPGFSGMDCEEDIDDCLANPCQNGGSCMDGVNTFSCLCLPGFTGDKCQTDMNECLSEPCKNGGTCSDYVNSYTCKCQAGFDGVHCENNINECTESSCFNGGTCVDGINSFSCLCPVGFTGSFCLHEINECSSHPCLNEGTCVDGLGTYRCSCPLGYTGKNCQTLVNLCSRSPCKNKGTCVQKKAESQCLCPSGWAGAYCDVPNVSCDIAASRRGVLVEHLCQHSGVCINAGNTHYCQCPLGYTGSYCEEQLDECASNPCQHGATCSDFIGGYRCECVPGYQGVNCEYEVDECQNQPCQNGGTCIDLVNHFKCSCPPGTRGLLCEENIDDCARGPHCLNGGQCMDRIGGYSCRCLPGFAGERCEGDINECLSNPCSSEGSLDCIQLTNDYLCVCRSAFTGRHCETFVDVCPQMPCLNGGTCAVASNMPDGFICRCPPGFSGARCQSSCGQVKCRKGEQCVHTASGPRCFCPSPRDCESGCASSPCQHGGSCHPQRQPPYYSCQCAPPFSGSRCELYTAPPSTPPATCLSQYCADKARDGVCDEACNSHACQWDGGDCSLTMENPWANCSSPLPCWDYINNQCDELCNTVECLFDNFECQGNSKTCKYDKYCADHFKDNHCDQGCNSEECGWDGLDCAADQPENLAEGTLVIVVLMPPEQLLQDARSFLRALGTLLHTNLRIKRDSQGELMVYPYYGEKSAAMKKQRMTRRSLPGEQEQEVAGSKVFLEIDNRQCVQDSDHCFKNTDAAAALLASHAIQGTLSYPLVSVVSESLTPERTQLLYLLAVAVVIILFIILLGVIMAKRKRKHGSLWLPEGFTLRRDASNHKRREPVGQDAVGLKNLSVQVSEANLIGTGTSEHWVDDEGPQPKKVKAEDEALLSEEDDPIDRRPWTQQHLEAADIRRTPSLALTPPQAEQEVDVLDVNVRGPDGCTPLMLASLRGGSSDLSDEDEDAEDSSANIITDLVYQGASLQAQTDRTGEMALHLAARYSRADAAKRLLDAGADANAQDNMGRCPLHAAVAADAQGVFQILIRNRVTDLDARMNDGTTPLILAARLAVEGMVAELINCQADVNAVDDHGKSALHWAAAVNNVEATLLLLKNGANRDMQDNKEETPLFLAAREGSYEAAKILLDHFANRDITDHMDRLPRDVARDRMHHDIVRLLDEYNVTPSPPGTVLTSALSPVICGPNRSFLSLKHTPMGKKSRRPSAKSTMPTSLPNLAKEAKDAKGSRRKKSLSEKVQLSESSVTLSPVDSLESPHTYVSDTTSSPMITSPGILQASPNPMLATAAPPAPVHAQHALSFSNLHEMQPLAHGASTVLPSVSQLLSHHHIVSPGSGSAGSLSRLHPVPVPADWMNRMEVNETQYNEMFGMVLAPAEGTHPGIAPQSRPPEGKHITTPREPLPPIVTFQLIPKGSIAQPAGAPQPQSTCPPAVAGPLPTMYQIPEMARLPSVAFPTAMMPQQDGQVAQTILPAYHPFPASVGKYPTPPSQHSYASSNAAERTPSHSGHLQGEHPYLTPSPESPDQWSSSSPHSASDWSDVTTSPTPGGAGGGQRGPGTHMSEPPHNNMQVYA
Assay [6] deals with Pro-neuregulin-1, membrane-bound isoform (Homo sapiens) (UniProt Q02297). The experiment in a line: small molecules binding neuregulin-1 protein – biochemical, small-molecule microarray, fluorescence 635/667, psychiatric disease protein project, primary screen (AID 1075).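 Note: score combines 667 nm spot fluorescence with signal to noise.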 The settings on record: NRG1 binding, 635 nm fluorescence, higher = more signal.
Chain of Pro-neuregulin-1, membrane-bound isoform (Homo sapiens) (Q02297 whole entry, looked up, the tested form may be a part, canonical isoform): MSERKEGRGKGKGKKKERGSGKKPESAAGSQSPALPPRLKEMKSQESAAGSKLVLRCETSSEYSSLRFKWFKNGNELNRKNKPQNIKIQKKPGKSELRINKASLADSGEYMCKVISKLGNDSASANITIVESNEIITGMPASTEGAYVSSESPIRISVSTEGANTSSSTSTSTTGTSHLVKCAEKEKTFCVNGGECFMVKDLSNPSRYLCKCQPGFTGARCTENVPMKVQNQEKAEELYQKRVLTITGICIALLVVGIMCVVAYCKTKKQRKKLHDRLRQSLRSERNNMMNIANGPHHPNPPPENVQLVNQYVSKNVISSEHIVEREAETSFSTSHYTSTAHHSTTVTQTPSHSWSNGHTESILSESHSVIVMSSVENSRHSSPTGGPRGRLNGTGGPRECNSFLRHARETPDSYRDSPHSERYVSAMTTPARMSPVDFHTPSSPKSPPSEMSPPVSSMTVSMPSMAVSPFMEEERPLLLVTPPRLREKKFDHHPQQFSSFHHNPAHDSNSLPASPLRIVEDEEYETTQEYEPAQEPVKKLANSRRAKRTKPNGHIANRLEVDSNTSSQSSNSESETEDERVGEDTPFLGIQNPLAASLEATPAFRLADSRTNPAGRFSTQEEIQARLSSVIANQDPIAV
Assay [7] relates to Neuregulin-1 EGF-like domain. Nature of the assay: small molecules binding NRG1 EGF domain – biochemical, small-molecule microarray, 635 nm fluorescence, primary screen (AID 1081).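 Note: binding of the protein to compounds printed on small-molecule microarray slides.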 The settings on record: higher = more signal.
The nature of assay [8]: FRG1 expression reporter modulators in myotubes – cell-based, C2C12 myotubes, firefly/Renilla luciferase, luminescence, FRG1 inhibition for FSHD, primary screen (AID 1084). Conditions: FRG1 promoter luciferase, higher = more signal, called active from +8 up or from −8 down.
Assay [9] is described as follows: small molecules captured by biotinylated probe aFST – biochemical, small-molecule microarray, fluorescence 635/667, stem cell growth factor project, primary screen (AID 1086).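 Note: score merges 667 nm fluorescence with signal-to-noise of each printed compound spot.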 Conditions: higher = more signal.
Assay [10] in a line: binders of probe aHhip on microarray, primary screen, stem cell growth factor project, biochemical, small-molecule microarray, fluorescence 635/667 (AID 1087).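 Note: score merges spot fluorescence at 667nm with spot signal to noise ratio.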 Conditions: higher = more signal.

The source made the active and inactive calls.

Regarding `COc1cc2c(cc1O)C(c1cccs1)N(Cc1cc3c(cc1Br)OCO3)CC2` (stereo not given), the composite z-score is -0.0508 in assay [1]; 0.58 in assay [2]; 0.0797 in assay [3]; 1.3 in assay [4]; 1.56 in assay [5]; 2.08 in assay [6]. Moreover, the values for the composite z-score in [7], in assay [9] and in [10] were 1.45, 1.23 and 0.0881, respectively. Also, the z-score in assay [8] is 0.364 (inactive).
On to `O=C1O[C@@H](c2ccccc2)[C@@H](c2ccccc2)N2[C@@H](c3ccc(O)cc3)[C@]3(C(=O)Nc4ccc(C#CCCO)cc43)[C@@H](C(=O)N3CCN(c4ncccn4)CC3)[C@H]12`, for which the composite z-score in assay [1] is -1.14; in [2] it was -0.307; in assay [3] it was -0.265; in assay [4], 0.204; in [5] it was 0.973; in [6], 0.564. Also, the composite z-score in [7] was 1.35; in assay [9], -0.925; in assay [10], -1.27. For the same compound, the z-score in assay [8] is -1.55 (inactive).
Consider `C=CCC(OC(C)=O)[C@@H]1[C@@H](N(Cc2cccc3ccccc23)C(=O)Cc2ccc(F)cc2)c2cc(OCCCO)ccc2N1C(=O)c1ccc2ccccc2c1` (stereo not given in full), for which the composite z-score in assay [1] was -0.0968; in assay [2] it was -0.0168; in [3] it was -0.0925; in assay [4], 0.0597; in [5], -0.108; in assay [6] it was -0.398. The figures for the composite z-score in assay [7], in assay [9] and in [10] were -0.691, -0.0779 and 0.0722, respectively. Further, the z-score in assay [8] is -1.72 (inactive).
For `CCCNC(=O)[C@@]1(Sc2ccc(C)cc2)CC(=O)N(C2Cc3ccccc3C2)[C@@H]1c1ccc(CO)cc1I`, the composite z-score was 0.427 in assay [1]; 0.31 in assay [2]; -0.103 in assay [3]; 0.0119 in [4]; -0.445 in [5]; 0.917 in assay [6]. Besides, the composite z-score in assay [7] is 1.01; in [9] it was -0.227; in assay [10], 0.0505. For the same compound, the z-score in assay [8] is -0.653 (inactive).
With `CC1CC/C=C\[C@H]2OC34C=CCN(C(C)C)C(=O)[C@H]3N(CCO)C(=O)[C@@H]4C2C(=O)O1` (stereo not given in full), the composite z-score in assay [1] was 0.689; in assay [2], 0.987; in assay [3], -0.159; in assay [4], -0.228; in assay [5] it was -1.19; in assay [6] it was 1.08. For the same compound, the composite z-score in assay [7] was 1.23; in assay [9], -0.662; in assay [10] it was -0.134. Further, in assay [8], the z-score was 0.0746 (inactive).
Turning to `[N-]=[N+]=Nc1ccccc1[C@@H]1OC(c2ccc(OCCCO)cc2)=N[C@]1(Cc1ccccc1)C(=O)O`, the composite z-score in assay [1] is -0.0974; in [2], 0.396; in assay [3], -0.0178; in assay [4], 0.366; in [5] it was 0.828; in assay [6], 1.42. The composite z-score in assay [7] is 1.22; in assay [9] it was 1.39; in assay [10], -0.126. For the same compound, the z-score in assay [8] was 0.235 (inactive).
Turning to `CCOC(=O)C1=CC[C@@H](c2ccccc2)N(S(=O)(=O)c2ccc(C)cc2)[C@H]1c1ccccc1`, the composite z-score in [1] is 0.322; in assay [2], 0.13; in [3], -0.0073; in [4], 0.296; in assay [5], 1.37; in [6], 0.334. Moreover, the values for the composite z-score in [7], in assay [9] and in assay [10] were 0.628, 0.77 and -0.265, respectively. Moreover, the z-score in assay [8] is -2.4 (inactive).
With `CCCCCCc1nc(Cc2cc(OC)c(OC)c(OC)c2)cc2c1[Si](C(C)C)(C(C)C)OC2`, the composite z-score was -0.288 in assay [1]; -0.117 in assay [2]; -0.0909 in assay [3]; 0.0277 in assay [4]; -0.196 in [5]; -0.184 in assay [6]. Besides, the figures for the composite z-score in assay [7], in assay [9] and in assay [10] were -0.434, -0.0763 and -0.0427, respectively. Besides, the z-score in assay [8] was 1.06 (inactive).
For `COc1ccc([Si](C)(C)[C@@H]2[C@@H](CCO)O[C@]3(C(=O)N(Cc4ccccc4)c4ccc(N5C(=O)c6cccc7cccc5c67)cc43)[C@H]2C)cc1`, the composite z-score is 0.107 in [1]; -0.908 in [2]; -0.0729 in assay [3]; -0.086 in assay [4]; -0.0923 in assay [5]; 0.367 in assay [6]. The composite z-score in [7] is 0.609; in assay [9], -0.175; in assay [10], -0.271. Besides, the z-score in [8] was 0.0135 (inactive).
With `NC(=O)NCC#Cc1ccc2c(c1)[C@]1(C(=O)N2)[C@H](c2ccccc2OCCO)N2[C@H](c3ccccc3)[C@H](c3ccccc3)OC(=O)[C@H]2[C@@H]1C(=O)O`, the composite z-score in assay [1] is 0.129; in assay [2] it was 0.443; in assay [3] it was -0.0383; in assay [4], -0.0167; in assay [5], -0.243; in assay [6], 1.11. Moreover, the results for the composite z-score in assay [7], in assay [9] and in assay [10] were -0.0034, -0.362 and -0.438, respectively. The z-score in [8] was 0.233 (inactive).
As to `O=C1N(CCS(=O)(=O)c2ccccc2)c2ccccc2[C@H]2OC(c3ccc(OCCCO)cc3)=N[C@@]12Cc1ccccc1`, the composite z-score in assay [1] is 0.529; in assay [2] it was 0.756; in assay [3] it was 0.0918; in [4], 0.102; in assay [5], 0.918; in [6], -0.0845. The composite z-score in [7] was 1.29; in [9], 0.772; in assay [10] it was -0.0663. In addition, the z-score in [8] is -0.375 (inactive).
As to `CCCCN1CC=CC23O[C@@H]4/C=C\CCC(C)OC(=O)C4[C@H]2C(=O)N(CCCO)[C@@H]3C1=O` (stereo not given in full), the composite z-score in assay [1] was 0.35; in [2], -0.913; in assay [3], -0.195; in assay [4], -0.317; in assay [5], -0.962; in assay [6] it was 1.93. In addition, the composite z-score in [7] was 1.1; in assay [9] it was -0.663; in assay [10], -0.306. In addition, the z-score in assay [8] is -0.313 (inactive).
As for `C=CCOC(=O)[C@@]1(Cc2ccccc2)C[C@H]2CO[C@H](c3ccc(OC)cc3)N2C1=O`, the composite z-score in assay [1] was -0.442; in [2], 0.366; in assay [3], -0.12; in assay [4], 0.252; in assay [5], 0.0925; in assay [6] it was -0.294. Further, the composite z-score in [7] is 0.209; in assay [9], -0.135; in [10], 0.0373. In addition, in assay [8], the z-score was -1.33 (inactive).
Turning to `CCCCC(CC)C(O)C1C=CC2C(=O)N(c3ccccc3)C(=O)C2N1Nc1ccccc1F` (stereo not given), the composite z-score was 0.0758 in assay [1]; 0.39 in assay [2]; 0.151 in assay [3]; 0.972 in [4]; 1.54 in assay [5]; -0.144 in assay [6]. The composite z-score was 1.21 in assay [7], 0.727 in [9] and -0.123 in assay [10]. For the same compound, the z-score in assay [8] was 0.39 (inactive).
Regarding `CCOc1cc(C(O)C2C=CC3C(=O)NC(=O)C3N2Nc2ccc(Cl)cc2Cl)ccc1O` (stereo not given), the composite z-score in [1] was 0.0596; in assay [2], -0.565; in [3], 0.042; in [4] it was -0.246; in assay [5] it was -0.463; in [6] it was -0.226. Moreover, the values for the composite z-score in assay [7], in assay [9] and in assay [10] were -0.885, 0.0054 and -0.297, respectively. The z-score in assay [8] was 0.59 (inactive).
On to `C=C(COC)/C(=C/C[C@H](OC(=O)c1ccncc1)c1ccccc1OCCO)c1cc(C(=O)OC)ccc1OC`, for which the composite z-score in [1] was -0.457; in assay [2], 0.562; in assay [3], -0.167; in assay [4], 0.67; in assay [5], 0.302; in assay [6], 1.16. In addition, the composite z-score was 0.869 in assay [7], 0.431 in assay [9] and -0.442 in assay [10]. For the same compound, the z-score in assay [8] was -0.872 (inactive).
In the case of `CC1CC/C=C\[C@H]2OC34C=CCN(C(C)(C)C)C(=O)[C@H]3N(CCCCCO)C(=O)[C@@H]4C2C(=O)O1` (stereo not given in full), the composite z-score is -0.108 in assay [1]; -0.688 in [2]; -0.172 in assay [3]; -0.817 in assay [4]; -1.57 in assay [5]; 0.299 in assay [6]. Further, the composite z-score was 0.479 in [7], -0.581 in [9] and -0.261 in [10]. For the same compound, the z-score in [8] is -0.0661 (inactive).
